Source: PubChem BioAssay (NCATS)
Results filed as inconclusive are left out. A call without a number means that no potency is given here. Values without a mark were called inactive. Activity calls are given as the source filed them. The call rests on the fitted dose curve; in most records, active means well fitted inhibition curve with a large enough effect; inconclusive means small, poorly fitted or top-dose-only effect; inactive means flat fitted curve, though single readings scatter.

molecular target: Glutathione peroxidase 1 (Homo sapiens) (UniProt P07203); test: Primary qHTS Assay for Inhibitors of Recombinant Selenoprotein Glutathione Peroxidase 1 (GPX1) (AID 1845191); details: recombinant GPX1, GR-coupled NADPH fluorescence, 15 min; series mostly up to 48.8 µM; further: nearly all actives have a fitted effect of over 65% in size
Sequence (P07203 whole entry, looked up): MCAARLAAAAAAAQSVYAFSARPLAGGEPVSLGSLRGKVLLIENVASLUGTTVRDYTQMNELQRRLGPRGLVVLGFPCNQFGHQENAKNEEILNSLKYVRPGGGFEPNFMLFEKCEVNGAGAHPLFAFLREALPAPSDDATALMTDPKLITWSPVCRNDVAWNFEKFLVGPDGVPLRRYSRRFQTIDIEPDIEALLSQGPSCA
Outline: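 GPX1 10 nM, GR 100 nM, GSH 1 mM, NADPH 0.5 mM, CHP 0.5 mM (final). 30-min cpd preincubation, RT. Ex340/Em450 read t=0, t=15 min.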
Potency means the concentration at half of the fitted maximal effect.

Compound | Potency | activity, negative = inhibition | outcome
Nc1ncnc2c1ncn2[C@H]1CCCO1 | inactive | – | –
COc1ccc2cc(OCC3(C(=O)O)CN(C(=O)c4ccc(F)cc4)C3)ccc2c1 | inactive | – | –
C[C@H]1[C@H](C)CC[C@]2(C(=O)O[C@@H]3O[C@H](CO)[C@@H](O)[C@H](O)[C@H]3O)CC[C@]3(C(=O)O)C(=CCC4[C@@]5(C)CC[C@H](O[C@@H]6O[C@H](CO)[C@@H](O)[C@H](O)[C@H]6O)C(C)(C)C5CC[C@]43C)[C@H]12 (some centres undefined) | inactive | – | –
CC(=O)c1c(O)cc2c(c1C)C(=O)CC(O)C2 (centres undefined) | inactive | – | –
C=C(C)C(=O)O[C@H]1C[C@@](C)(OC(C)=O)[C@@]2(O)CC[C@@](C)(O)[C@H](OC(C)=O)[C@@]23OC(=O)C(COC)=C13 | inactive | – | –
CC(=O)O[C@H]1[C@H](C)[C@@H](O)[C@H]2[C@@H]1C=C(C(=O)O)[C@H]1C[C@@H]3[C@H]([C@H]21)[C@H]1C(=O)O[C@@H]2CC[C@@]3(C)O[C@]1(O)[C@@H]2C | inactive | – | –
C=C1CCC2[C@@](C)(C=O)CCC[C@]2(C)[C@H]1CC/C(C)=C/CO (some centres undefined) | inactive | – | –
CC(=O)O[C@@]1(C)C[C@@H](O)[C@]2(O)C=CO[C@@H](O[C@@H]3O[C@H](CO)[C@@H](O)[C@H](O)[C@H]3O)[C@@H]21 | inactive | – | –
C/C(=C\CCC(C(=O)O)C1CCC2(C)C3=C(CCC12C)C1(C)CCC(=O)C(C)(C)C1CC3)C(=O)O (centres undefined) | inactive | – | –
CC1CCC23COC(=O)C2=CC(O)CC3C1(C)CCC1=CC(=O)OC1O (centres undefined) | inactive | – | –
CC(C)CC(=O)O[C@@H]1OC=C(CO[C@@H]2O[C@H](CO[C@@H]3O[C@H](CO)[C@@H](O)[C@H](O)[C@H]3O)[C@@H](O)[C@H](O)[C@H]2O)[C@H]2C[C@H](O)[C@@H](CO)[C@@H]12 | inactive | – | –
C[C@H]1CC[C@@]2(OC1)O[C@H]1CC3C4CC=C5C[C@H](O)C[C@@H](O[C@@H]6O[C@@H](C)[C@H](O)[C@@H](O)[C@H]6O[C@@H]6O[C@@H](C)[C@H](O)[C@@H](O)[C@H]6O)[C@]5(C)C4CC[C@]3(C)[C@H]1[C@@H]2C (some centres undefined) | inactive | – | –
C/C=C(\C)C(=O)OC[C@H]1O[C@H](O[C@H]2O[C@H](CO)[C@@H](OC(=O)/C(C)=C/C)[C@H](O)[C@H]2O[C@@H]2O[C@H](CO)[C@@H](O)[C@H](O)[C@H]2O)[C@H](O[C@@H]2O[C@H](CO)[C@@H](O)[C@H](O)[C@H]2O)[C@@H](O)[C@@H]1O | inactive | – | –
C=C1C2(CCC(=O)OC2(C)C)CC(OC(=O)/C(C)=C/C)C2(C)C13OC14C(=O)OC(C)(C(=O)C12C(=O)OC4C)C3OC(C)=O (centres undefined) | inactive | – | –
CC(=O)O[C@@H]1[C@H](O[C@@H]2OC[C@](O)(CO)[C@H]2O)[C@@H](O[C@@H]2O[C@@H](C)[C@H](O)[C@@H](O)[C@H]2O)[C@H](OC(=O)[C@]23CCC(C)(C)C[C@H]2C2=CCC4[C@@]5(C)C[C@H](O)[C@H](O[C@@H]6O[C@H](C(=O)O)[C@@H](O)[C@H](O)[C@H]6O)[C@@](C)(C(=O)O)C5CC[C@@]4(C)[C@]2(C)CC3)O[C@@H]1C (some centres undefined) | inactive | – | –
C#C[C@]1(O)CC[C@H]2[C@@H]3CCC4=C/C(=N/O)CC[C@@H]4[C@H]3CC[C@@]21CC | inactive | – | –
CC1=C2CC3OC3(C)CCC3OC3(C)CC2OC1=O (centres undefined) | inactive | – | –
OC[C@H]1O[C@@H](OCCc2ccc(O)cc2)[C@H](O)[C@@H](O)[C@@H]1O | inactive | – | –
COC(=O)CCC(=O)CN | inactive | – | –
C[C@@H]1O[C@@H](O[C@H]2[C@H](O[C@H]3[C@H](O[C@H]4CC[C@@]5(CO)C(CC[C@]6(C)C5CC=C5C7CC(C)(C)C[C@@H](O)[C@]7(C)CC[C@]56C)C4(C)C)O[C@H](C(=O)O)[C@@H](O)[C@@H]3O)OC[C@@H](O)[C@@H]2O)[C@H](O)[C@H](O)[C@H]1O (some centres undefined) | inactive | – | –

Compound | Potency | activity, negative = inhibition | outcome
O=C(c1ccc(F)cc1)C1CCN(CCn2c(=O)nc3n(c2=O)CCCC3)CC1 | inactive | – | –
O=C(/C=C/c1ccc(O)cc1)OCC1=CC2OC(=O)C3=CO[C@@H](O[C@@H]4O[C@H](CO)[C@@H](O)[C@H](O)[C@H]4O)[C@H]1[C@@H]32 (some centres undefined) | inactive | – | –
CC(C)CC1(C(=O)OCc2ccc(O[C@@H]3O[C@H](CO)[C@@H](O)[C@H](O)[C@H]3O)cc2)CC(=O)OC(C(=O)O)CC(=O)OCC2OC(O1)C(OC(=O)/C=C/c1ccc(O)cc1)C(O)C2O (some centres undefined) | inactive | – | –
O=C(O)c1cc(O[C@@H]2O[C@H](CO[C@@H]3OC[C@@H](O)[C@H](O)[C@H]3O)[C@@H](O)[C@H](O)[C@H]2O)c2ccccc2c1O | inactive | – | –
NC(=O)c1cccc(-c2cc(O)cc(OC(=O)NC3CCCCC3)c2)c1 | inactive | – | –
CO[C@@H](Cc1ccc(OCCc2nc(-c3ccccc3)oc2C)c2ccsc12)C(=O)O | inactive | – | –
CC[C@H](/C=C/[C@@H](C)[C@H]1CC[C@H]2[C@@H]3CC=C4C[C@@H](O)CC[C@]4(C)[C@H]3CC[C@]12C)C(C)C | – | -3.99% [at 4.49 µM] | –
CC(=O)N[C@H]1[C@H](O[C@H]2CC[C@@]3(C)C(CC[C@]4(C)C3CC=C3C5CC(C)(C)CC[C@]5(C(=O)O)[C@H](O[C@@H]5O[C@H](CO)[C@@H](O)[C@H](O)[C@H]5O)C[C@]34C)C2(C)C)O[C@H](CO[C@@H]2OC[C@H](O)[C@H](O)[C@H]2O[C@@H]2OC[C@@H](O)[C@H](O)[C@H]2O)[C@@H](O)[C@@H]1O (some centres undefined) | inactive | – | –
COc1cc(C[C@H]2COC(=O)[C@@H]2Cc2ccc(O)c(OC)c2)ccc1O | inactive | – | –
C[C@H]1C[C@H]2[C@@H]3CCC4=CC(=O)C=C[C@]4(C)[C@@]3(F)[C@@H](O)C[C@]2(C)[C@@]1(O)C(=O)COP(=O)(O)O | inactive | – | –
CC(C)(C)NCc1cc(Nc2ccnc3cc(Cl)ccc23)c2c(c1O)CCCC2 | – | -7.83% [at 0.4 µM] | –
CO/N=C(\C(=O)N[C@@H]1C(=O)N2C(C(=O)O)=C(CSc3cnns3)CS[C@H]12)c1csc(N)n1 | 20.2 µM (active) | – | –
Nc1ncnc2c1ncn2[C@@H]1O[C@H](COP(=O)(O)OP(=O)(O)OP(=O)(O)O)[C@@H](O)[C@H]1O | – | – | inactive [at 0.4 µM]
Oc1ccc([C@H]2COc3cc(O)ccc3C2)cc1 | inactive | – | –
CC1(C)CC[C@]2(C(=O)O)CC[C@]3(C)C(=CCC4[C@@]5(C)C[C@H](O)[C@H](O[C@@H]6OC[C@H](O)[C@H](O)[C@H]6O)[C@@](C)(CO)C5CC[C@]43C)[C@@H]2C1 (some centres undefined) | inactive | – | –
O=C(c1ccccn1)c1cnn2c(-c3ccncc3)ccnc12 | inactive | – | –
COc1cc2c(cc1O)C1(OC)Cc3ccc4c(c3C1N(C)CC2)OCO4 (centres undefined) | inactive | – | –
C[C@@H]1C[C@H](O)/C=C/[C@H](O)[C@@H](O)CC(=O)O1 | inactive | – | –
C[C@@H]1O[C@@H](O[C@H]2[C@H](OC(=O)[C@]34CCC(C)(C)C[C@H]3C3=CCC5[C@@]6(C)C[C@H](O)[C@H](O[C@@H]7O[C@H](CO[C@@H]8OC[C@H](O)[C@H](O)[C@H]8O)[C@@H](O)[C@H](O)[C@H]7O)C(C)(C)C6CC[C@@]5(C)[C@]3(C)C[C@H]4O)OC[C@@H](O)[C@@H]2O)[C@H](O)[C@H](O[C@@H]2OC[C@](O)(CO)[C@H]2O)[C@H]1O[C@@H]1OC[C@H](O)[C@H](O[C@@H]2OC[C@@H](O)[C@H](O)[C@H]2O)[C@H]1O (some centres undefined) | – | – | inactive [at 9.52 µM]
